Measurements published in PubChem BioAssay AID488977 (Johns Hopkins Ion Channel Center, 2010).
The campaign covered roughly 310,000 compounds. About 1,500 (0.48%) were called active.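 Rule for the calls: active = initial fluorescence not abnormally high and integrated response B-score, plate-corrected, over 3 SD above library mean; inactive = the rest.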 The full list was thinned out, with actives kept by preference.

Biological target: High affinity choline transporter 1 (Homo sapiens) (UniProt Q9GZV3)
Sequence (Q9GZV3 whole entry, looked up): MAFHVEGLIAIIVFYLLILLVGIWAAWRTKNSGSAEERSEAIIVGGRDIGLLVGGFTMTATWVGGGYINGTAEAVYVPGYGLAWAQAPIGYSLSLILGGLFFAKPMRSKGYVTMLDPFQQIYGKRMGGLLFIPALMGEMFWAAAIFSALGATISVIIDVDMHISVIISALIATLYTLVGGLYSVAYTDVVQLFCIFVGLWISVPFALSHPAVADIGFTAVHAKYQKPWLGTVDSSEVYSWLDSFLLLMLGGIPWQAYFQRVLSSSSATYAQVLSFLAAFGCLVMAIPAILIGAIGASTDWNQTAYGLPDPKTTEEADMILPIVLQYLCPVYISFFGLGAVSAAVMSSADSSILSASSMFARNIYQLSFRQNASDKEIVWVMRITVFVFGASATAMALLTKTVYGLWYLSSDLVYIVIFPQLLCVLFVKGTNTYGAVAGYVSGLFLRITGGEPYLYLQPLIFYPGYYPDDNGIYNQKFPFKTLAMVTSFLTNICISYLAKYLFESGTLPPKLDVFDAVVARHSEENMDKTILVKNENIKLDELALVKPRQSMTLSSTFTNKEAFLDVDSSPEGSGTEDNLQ
Assay: CHT positive allosteric modulators, primary screen, cell-based, membrane potential dye, choline EC20 (AID 488977)
Conditions: CHT-expressing cells, at 10 µM, LV-AA mutant CHT in HEK293 cells; stronger effect = higher value

B-score, active:
CCN1/C(=C/c2ccc3ccc(C)cc3[n+]2CC)Sc2ccccc21 7.76, Cc1c(CCOC(=O)CC23CC4CC(CC(C)(C4)C2)C3)sc[n+]1Cc1ccc([N+](=O)[O-])cc1 8.47, N=c1c2c3c(sc2ncn1CCCN1CCOCC1)CCCCC3 6.58, COc1cc2c(cc1OC)C(Nc1ccc(S(N)(=O)=O)cc1)=NC(C)(C)C2 9.17, Cc1cc2c(cc1C)[n+](C)cn2CC(O)COCC1CC=CCC1 (stereo not given) 12.6, CCN1C(=NCCc2cccnc2)N[C@@H](c2ccccc2)[C@H](C(=O)OC)[C@H]1C 6.5, CCOC(=O)c1cn(CC)c2cc(F)c(F)cc2c1=O 7.03, Cn1c(=O)[nH]c(=O)c2c1nc(N1CCN(CCO)CC1)n2CCSc1nc2ccccc2s1 7.66, O=C(COC(=O)C1CCN(S(=O)(=O)c2ccc3c(c2)OCCO3)CC1)Nc1ccccc1OC(F)F 6.95, Nc1ccccc1SCc1cc([N+](=O)[O-])cc2c1OCOC2 7.8, Cc1cc(NC(=O)c2cnn3cccnc23)n(-c2ccccc2)n1 6.76, Cc1nc2ccccc2c(=O)n1CCCn1ccnc1 8.67, CCCCN(CCCC)CC(O)Cn1c2ccccc2c(=O)c2ccccc21 (stereo not given) 8.77, Cn1c(=O)n(C)c2cc(C(=O)Nc3ccc4c(c3)OCO4)ccc21 6.95, CN1CCN(c2nc(Nc3ccc(O)cc3)nc3ccccc23)CC1 6.97, O=C(Nc1ccccc1N1CCN(c2ccccc2)CC1)c1cccc(F)c1 7.46, CCCCCCCCCCOC(=O)Cn1c(COc2cccc(OC)c2)[n+](C)c2ccccc21 10.7, CC(C)CC(COCc1ccc(Cl)cc1)N1CCN(C(=O)c2ccc(C(F)(F)F)cc2)CCC1=O (stereo not given) 6.29

B-score, inactive:
COc1ccc(-c2ccc3nnc(SCC(=O)Nc4ccc(NC(C)=O)cc4)n3n2)cc1, COc1ccc(C(=O)NCC(c2ccco2)N2CCc3ccccc32)cc1OC (stereo not given), Cc1cc(Br)ccc1NC(=O)CN(C)C(=O)CN1C(=O)NC2(CCCC2)C1=O, COc1ccc2oc(C(=O)OCC(=O)N(CC(C)C)c3c(N)n(Cc4ccccc4)c(=O)[nH]c3=O)c(C)c2c1, Cc1cc(NC(=O)Nc2ccccc2)n(-c2ccccc2)n1, COc1ccc(C(=O)NCc2cn3ccccc3n2)cc1, COc1ccc(CCNc2cc(N3CCN(C(=O)c4ccccc4OC)CC3)ccc2[N+](=O)[O-])cc1OC, Cc1cccn2c(=O)c3cc(C(=O)N4COCC4(C)C)n(C)c3nc12, COc1ccc(C2CC(=O)Nc3cc(C)c(C)cc32)c(OC)c1OC (stereo not given), Cc1cccc(N2CCN(c3ccc(C(N)=O)cc3[N+](=O)[O-])CC2)c1C, COc1ccccc1N(C)S(=O)(=O)c1ccc(Cl)c(C(=O)Nc2ccncc2)c1, COc1ccc(C(CNC(=O)c2cccc(NS(=O)(=O)c3ccc(C)c(F)c3)c2)N2CCCC2)cc1 (stereo not given), CCn1c(C)cc(=O)cc1-c1ccc(Cl)cc1, Cc1ccc(NC(=O)CSCC(=O)Nc2sccc2C#N)cc1, CCN1/C(=C\c2ccc3ccccc3[n+]2CC)Sc2cc(C)ccc21, Cc1ccc(C)c(OCCC(=O)Nc2cccc(S(=O)(=O)N3CCCC3)c2)c1, C#CCOCCOCCOCCNc1nc(N2CCN(C(=O)CCCCCCCCCCNC(=O)[C@H]([C@@H](C)CC)n3cc(CCCCN=C(N)N)nn3)CC2)nc(N2CCN(C(=O)CCCCCCCCCCNC(=O)[C@H](CO)n3cc(CCCSC)nn3)CC2)n1, CC(C)c1nc2sc3c(c2c(=O)n1N)CC(C)(C)OC3, CCCn1c(C)cc(-c2csc(NC(=O)CCc3nc4ccccc4c(=O)[nH]3)n2)c1C, O=S(=O)(O)Oc1c[nH]c2ccccc12, CCN(CC)CCn1c2c(c(SCC(=O)Nc3nc4ccccc4s3)nc1=O)CCCC2, CCC(C)(C)NC(=O)c1cc([N+](=O)[O-])ccc1N1CCCCC1, CCOC(=O)c1c(C)oc2cc(Sc3ccccc3)c(O)c(O)c12, O=C(Nc1ccc(S(=O)(=O)N2CCCCC2)cc1)C1CCN(C(=O)c2ccc(F)cc2)CC1, O=C(NCC(c1ccco1)N1CCc2ccccc2C1)c1ccccc1Cl (stereo not given), Cn1c(=NC(=O)c2ccco2)sc2cccc(F)c21, O=C(NCCc1ccco1)C(=O)NCCC1CCCCN1S(=O)(=O)c1ccccc1 (stereo not given), CCN(CC)CCn1c2c(c(SCC(=O)Nc3ccc(C(C)C)cc3)nc1=O)CCC2, CC(C)Oc1ccc(S(=O)(=O)N2CCOCC2)cc1NC(=O)C1CSC2(C)CCC(=O)N12 (stereo not given), Cc1nnc(SCCCn2c(N3CCCCC3)nc3c2c(=O)[nH]c(=O)n3C)s1, COC(=O)c1c(C)[nH]c(C)c1-c1ccc([N+](=O)[O-])cc1, CCOC(=O)c1cc2ccccc2n1CC(=O)c1ccccc1, CC1CCC2(CC1)NC(=O)N(CC(=O)c1ccc3c(c1)OCO3)C2=O (stereo not given), c1ccc(C2c3[nH]c4ccccc4c3CCN2Cc2cccn2-c2cccnc2)nc1 (stereo not given), Clc1c(OCCCn2ccnc2)ccc2ccccc12, C#CCOCCOCCOCCNc1nc(N2CCN(C(=O)CCCCCCCCCCNC(=O)Cn3cc(CCCCCN)nn3)CC2)nc(N2CCN(C(=O)CCCCCCCCCCNC(=O)[C@H](CO)n3cc(CCCSC)nn3)CC2)n1, CCOC(=O)[C@H]1[C@H]2COc3ccc(Cl)cc3[C@@H]2N2C(=O)c3cc(C)ccc3NC(=O)[C@@]12C, CCOC(=O)C1CCN(C(=O)COC(=O)C2CCN(S(=O)(=O)c3ccc4c(c3)OCCO4)CC2)CC1, O=C(c1ccccc1)N1CCN(c2ccc([N+](=O)[O-])c(NCc3ccco3)c2)CC1, O=C(CCC(=O)c1cccs1)Nc1nc2ccccc2s1, O=[N+]([O-])c1ncc(Br)cc1Nc1ccccc1, O=C(c1cc(Cl)cc(Cl)c1)N1CCC(=O)N(C(COCc2ccccc2)Cc2ccccc2)CC1 (stereo not given), O=S(=O)(NCCCc1ccccc1)c1ccc(Br)cc1, CCOCCCNc1nc(-c2ccccc2)nc2ccccc12, CN1CCN(c2nc3c(c(=O)[nH]c(=O)n3C)n2Cc2cccc3ccccc23)CC1, N=c1c2c3c(sc2ncn1N)CCCCC3, O=C(CSc1nnc(-c2ccccc2)o1)N1CCOCC1, CN(C)C1=NC[C@H](Cc2ccccc2)N1CCc1ccc(F)cc1, CC1(C)CC[C@]2(C(=O)O)CC[C@]3(C)C(=CCC4[C@@]5(C)CC[C@H](O)C(C)(C)C5[C@H](O)C[C@]43C)[C@@H]2C1 (stereo not given in full), Cc1nc(/N=C(\N)NC(=O)NC2CCCCC2)nc2ccccc12, CCCc1cc(=O)oc2c(C)c(OC(C)C(=O)NCC(O)c3ccccc3)ccc12 (stereo not given), COc1ccc(NC(=O)CN(C)C(=O)c2cccc(S(=O)(=O)N3CCN(c4ccccc4)CC3)c2)cc1, Cc1c(NC(=O)C(C)OC(=O)c2c3c(nc4ccccc24)CCC(C)C3)c(=O)n(-c2ccccc2)n1C (stereo not given), O=C(C1CCCO1)N1CCC(c2nc3ccccc3[nH]2)CC1 (stereo not given), CCOc1ccc(C2c3[nH]c4ccccc4c3CCN2Cc2cn(CC)nc2C)cc1 (stereo not given), C=CCOc1cccc(C2C(C(=O)c3ccc(C)o3)=C(O)C(=O)N2c2nnc(C)s2)c1 (stereo not given), Cc1cc(/C=N/NC(=O)CC2(C)OCCO2)c(C)n1-c1ccc(Cl)c(Cl)c1, COc1cc2c(cc1O)C(SC)=NC(C)(C)C2, Cn1cccc1C(=O)NNC(=O)COc1ccc(Br)cc1, O=C(CSC1=NS(=O)(=O)c2cc(F)ccc2N1)Nc1ccccc1F, Cc1ccc(OCC(=O)Oc2ccccc2[N+](=O)[O-])cc1, CCN1C(=O)[C@H]2[C@@H](c3ccc(-c4ccc(OC)cc4)cc3)N[C@@](Cc3ccccc3)(C(=O)OC)[C@H]2C1=O, COc1cccc(OCCCN2CCCCCC2)c1, O=C(COC(=O)Cc1c[nH]c2ccccc12)NCCc1ccccc1, CCCCOC(=O)Cn1c(=N)n(CCN(CC)CC)c2ccccc21, CCOc1cc(C(=O)Nc2ccc(S(=O)(=O)Nc3cnc4ccccc4n3)cc2)cc(OCC)c1OCC, CN(C(=O)c1cc2c(=O)n3ccccc3nc2s1)C1CCCCC1, O=C(Nc1ncccc1O)c1ccc(C(=O)c2ccccc2)cc1, O=[N+]([O-])c1ccc(N2CCN(S(=O)(=O)c3ccc4ccccc4c3)CC2)cc1NCc1ccco1, CCN1C(=NCCc2cccnc2)N[C@@H](c2ccccc2)C(C(=O)OC)=C1C, COc1ccc(S(=O)(=O)N2CCCCCC2)cc1C(=O)N(C)Cc1cccc(OC)c1OC, Cc1nc2ccccc2c(=O)n1Cc1ccc([N+](=O)[O-])cc1, O=C(C[n+]1cc(-c2ccc(Cl)c(Cl)c2)n2c1CCC2)c1cccs1, O=C(N/N=C/c1cc(Br)c(O)c([N+](=O)[O-])c1)C(O)(c1ccccc1)c1ccccc1, Cc1ccc2nc(NC(=O)CSc3nc(=O)n(CCCN(C)C)c4c3CCC4)sc2c1, O=C(CCC1CCCCC1)Nc1cc(C(F)(F)F)ccc1N1CCOCC1, O=C1c2ccccc2S(=O)(=O)N1CC(O)Cn1c2ccccc2c2ccccc21 (stereo not given), O=C(Nc1ccccc1N1CCCCC1)c1cccc(F)c1, CCN(CC)C(=O)N(CC)Cc1ccccc1, Cc1ccc(N2CC(C(=O)N3CCC4(CC3)CC(=O)c3ccccc3O4)CC2=O)cc1C (stereo not given), Cc1cccn2c(=O)c3cc(C(=O)NCCN4CCOCC4)c(=N)n(Cc4cccnc4)c3nc12, CC1CCc2[nH]c3ccc(C(=O)N(C)CC(=O)Nc4cccc(F)c4)cc3c2C1 (stereo not given)
